These sequences were tested against Oc (Drosophila melanogaster, UniProt P22810 52-141) (assay: FP; 33 mM phosphate pH 7.0, 90 mM NaCl, 0.01% Tween 20, 0.1 mM DTT, 0.5% agarose; room temperature). Details: tags: N-GST (pGEX-6P-1, kept); dsDNA, one strand shown.
Oc, sequence (P22810 52-141): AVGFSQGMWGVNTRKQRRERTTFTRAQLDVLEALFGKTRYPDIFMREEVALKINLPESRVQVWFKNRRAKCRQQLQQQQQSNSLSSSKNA

Sequence | binding signal | Kd
AGTTAATCCCCA | 1.11 Kd / Kd of best base at the position | –
AGCTAATCCCCT | 2.31 Kd / Kd of best base at the position | –
AGTTAAACCCCT | 93.6 Kd / Kd of best base at the position | –
AGTTAATCCCCC | 1.11 Kd / Kd of best base at the position | –
AGTTGATCCCCT | 15.1 Kd / Kd of best base at the position | –
AGTTAATACCCT | 251 Kd / Kd of best base at the position | –
AGTTAATCACCT | 7.07 Kd / Kd of best base at the position | –
AGTTAATCCCCT | – | ~3.8 nM
ATTTAATCCCCT | 2.15 Kd / Kd of best base at the position | –
AATTAATCCCCT | 2.08 Kd / Kd of best base at the position | –
AGTTAACCCCCT | 60 Kd / Kd of best base at the position | –
AGTTAATCTCCT | 3.07 Kd / Kd of best base at the position | –
AGTCAATCCCCT | 340 Kd / Kd of best base at the position | –
AGTTAAGCCCCT | 18 Kd / Kd of best base at the position | –
AGTTTATCCCCT | 1.7 Kd / Kd of best base at the position | –
AGTTAATTCCCT | 123 Kd / Kd of best base at the position | –
AGTTACTCCCCT | 12 Kd / Kd of best base at the position | –
AGTTAATGCCCT | 140 Kd / Kd of best base at the position | –
AGTTAATCCCTT | 1.11 Kd / Kd of best base at the position | –

Sequence | binding signal | Kd
AGTTAATCCGCT | 1.09 Kd / Kd of best base at the position | –
AGTGAATCCCCT | 176 Kd / Kd of best base at the position | –
AGTAAATCCCCT | 19.8 Kd / Kd of best base at the position | –
AGTTAATCCCAT | 1.11 Kd / Kd of best base at the position | –
AGTTATTCCCCT | 16.4 Kd / Kd of best base at the position | –
AGTTAATCGCCT | 6.1 Kd / Kd of best base at the position | –
AGTTAATCCCGT | 1.2 Kd / Kd of best base at the position | –
AGTTAATCCACT | 1.54 Kd / Kd of best base at the position | –
AGTTAATCCCCG | 1.11 Kd / Kd of best base at the position | –
GGTTAATCCCCT | 1.35 Kd / Kd of best base at the position | –
AGATAATCCCCT | 183 Kd / Kd of best base at the position | –
AGGTAATCCCCT | 3.1 Kd / Kd of best base at the position | –
TGTTAATCCCCT | 3.64 Kd / Kd of best base at the position | –
CGTTAATCCCCT | 2.09 Kd / Kd of best base at the position | –
AGTTCATCCCCT | 177 Kd / Kd of best base at the position | –
ACTTAATCCCCT | 1.03 Kd / Kd of best base at the position | –
AGTTAATCCTCT | 1.44 Kd / Kd of best base at the position | –
AGTTAGTCCCCT | 6.2 Kd / Kd of best base at the position | –

— article PMC5913336, “True equilibrium measurement of transcription factor-DNA binding affinities using automated polarization microscopy”
